Measurements published in PubChem BioAssay AID1619 (SRMLSC, 2009).
Out of some 220,000 compounds screened, about 830 (0.38%) were called active.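 How the source made its calls: active means compound inhibiting the enzyme by more than half at any dose during confirmatory dose-response retesting; inconclusive means strong single-dose inhibitors picked by rank but not retested; inactive means the rest.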 Only a sample is shown. Results with a measured potency or affinity are listed apart. Residues, ends and D or L forms follow the SMILES beside them. *: point of attachment. Boc = CC(C)(C)OC(=O)*

Target: Leucine aminopeptidase (Plasmodium falciparum (isolate 3D7)) (UniProt Q8IL11)
Sequence (Q8IL11 whole entry, looked up): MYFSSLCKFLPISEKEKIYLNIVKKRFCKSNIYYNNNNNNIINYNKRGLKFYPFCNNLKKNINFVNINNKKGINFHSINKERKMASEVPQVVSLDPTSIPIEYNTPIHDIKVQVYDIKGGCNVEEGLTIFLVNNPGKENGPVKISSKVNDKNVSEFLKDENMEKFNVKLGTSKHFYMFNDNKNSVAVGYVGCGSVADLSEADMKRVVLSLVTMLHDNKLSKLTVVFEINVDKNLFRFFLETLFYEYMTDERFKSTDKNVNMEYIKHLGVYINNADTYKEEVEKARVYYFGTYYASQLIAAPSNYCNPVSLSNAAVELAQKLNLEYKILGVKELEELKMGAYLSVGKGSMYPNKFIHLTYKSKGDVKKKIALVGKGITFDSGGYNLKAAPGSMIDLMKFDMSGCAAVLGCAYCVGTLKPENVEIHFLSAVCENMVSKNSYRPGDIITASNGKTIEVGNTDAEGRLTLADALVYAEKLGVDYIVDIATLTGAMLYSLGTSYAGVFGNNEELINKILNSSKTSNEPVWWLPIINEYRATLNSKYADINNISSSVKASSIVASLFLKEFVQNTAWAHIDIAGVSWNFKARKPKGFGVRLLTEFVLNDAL
Experiment: P. falciparum M17LAP inhibitors, primary screen, biochemical, fluorogenic H-Leu-NHMec substrate, 1536-well (AID 1619);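 further: plate controls were full reaction with DMSO carrier for no effect and no enzyme background for full effect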
Conditions: recombinant M17LAP, H-Leu-NHMec fluorogenic kinetic assay; at 30 µM; active compounds read high

inhibition, inactive:
CC(C)C(NC(=O)OC(C)(C)C)C(=O)N1CCCC1C(=O)NC(Cc1ccccc1)C(N)=O (stereo not drawn) (Boc-Val-Pro-Phe-NH2; configuration not given here) 17.4%
CC(C)(C)OC(=O)N1CCCC1C(=O)NC(Cc1ccccc1)C(=O)O (stereo not drawn) (Boc-Pro-Phe-OH; configuration not given here) 9.76%
Cc1nn(-c2ccc(F)cc2)c(Cl)c1/C=C/C(=O)OCC(=O)Nc1ccc(F)cc1F 0.75%
O=C(c1ccccc1)c1ncc(C(F)(F)F)cc1Cl -12.8%
CCCCn1c(SCC(=O)c2ccc(O)c(O)c2)nc2ccsc2c1=O 19.5%
O=C(O)CCCCCn1c(SCC(=O)N2CCCC2)nc2ccsc2c1=O 14.5%
CNc1nc(Oc2ccc(C(=O)OC)cc2)nc(SC)n1 -13.4%
Cn1cc(Cl)c(-c2n[nH]c(=S)n2-c2ccccc2)n1 8.04%
CCOC(=O)c1c(NC(=O)CSc2nc3ccccc3c(=O)n2-c2ccccc2)sc(C(C)=O)c1C -1.44%
O=C(c1cnn(C(=O)COc2ccccc2F)c1)c1cc(F)ccc1O 1.06%
Cc1ccc(O)c(C(=O)c2cnn(C(=O)Cc3csc(C)n3)c2)c1 -1.8%
O=C(Cn1cnc2ccccc2c1=O)c1ccc(Cl)cc1 1.39%
COc1ccc(N(C(=O)C(C)C)S(=O)(=O)c2ccc(Cl)cc2)cc1 -1.25%
CCOc1ccc(Nc2nc(Cc3nnc(SCC(N)=O)o3)cs2)cc1 27.7%
CCOc1ccc(Nc2nc(Cc3nnc(SCC(=O)c4ccc(C)cc4)o3)cs2)cc1 27.5%
CCn1c(COc2ccc(C)cc2)nnc1SCC(=O)NCc1ccco1 6.34%
CCn1c(CNc2nc(-c3ccccc3)cs2)nnc1SCC(=O)NCc1ccco1 -5.1%
CC(=O)/C(=N\Nc1cccc(Cl)c1)Sc1nnc(-c2ccccc2)n1-c1ccccc1 -10.1%
CCC(Oc1ccccc1)C(=O)NC1C(=O)N2C1SC(C)(C)C2C(=O)O (stereo not given) 19.9%
Cn1c(=O)c2c(nc(N3CCCCC3)n2CCNC2=NCCC2)n(C)c1=O 11.7%
O=C(Nc1ccccc1)Nc1scc2c1c(=O)oc1ccccc12 -3.24%
COc1ccc(C(=O)N2CCc3cc(OC)c(OC)cc3C2c2cccc([N+](=O)[O-])c2)cc1OC (stereo not given) -0.93%
Cc1ccc(C2C(C#N)=C3N=C(N)c4ccccc4N3C3=C2C(=O)CCC3)cc1 (stereo not given) -9.17%
Cn1c(-c2cccc3ccccc23)n[nH]c1=S -3.33%
c1ccc2c(-c3nn[nH]n3)cccc2c1 -2.27%
O=C(Oc1ccc(Br)cc1C(=S)N1CCCC1)c1ccccc1F -3.73%
CN=C1SC(CC(=O)Nc2ccc(N3CCOCC3)cc2)C(=O)N1C (stereo not given) -4.74%
CSCCC(NC(=O)c1cc(C)oc1C)C(=O)O (stereo not given) 5.74%
CSCCC(NC(=O)c1ccc(C)o1)C(=O)O (stereo not given) -6.5%
COC(=O)c1cccc(NC(=O)c2onc3c2CCCC3)c1 10.6%
Cc1cc(C(F)(F)F)nn1CC(=O)NNC(=S)Nc1ccc(Cl)cc1 19.4%
Cc1cc(C(=O)N/N=C/C=C/c2cccc([N+](=O)[O-])c2)n[nH]1 26.9%
CC(C)=N/N=C(/c1ccc([N+](=O)[O-])cc1)C12CN3CN(CN(C3)C1)C2 5.26%
CCOC(=O)c1c(N)sc2c1CCC(CC)C2 (stereo not given) -12.2%
CCOC(=O)c1c(NC(=O)C2C3CCC(O3)C2C(=O)O)sc2c1CCC(CC)C2 (stereo not given) 7.12%
CCOC(=O)c1c(NC(=S)Nc2ccccc2)sc2c1CCCCC2 3.6%
CCOC(=O)c1c(NS(C)(=O)=O)sc2c1CCC(C)C2 (stereo not given) 8.14%
CCOC(=O)c1c(N2C(=O)C3C4C=CC(C4)C3C2=O)sc2c1CCC(C)C2 (stereo not given) 2.96%
CCOC(=O)c1c(NC(=O)C2C3C=CC(C3)C2C(=O)O)sc2c1CC(C)(C)OC2 (stereo not given) 31.8%
CCOC(=O)c1c(NC(=O)c2ccc(N3C(=O)C4C5C=CC(C5)C4C3=O)cc2)sc2c1CCCC2 (stereo not given) -6.59%
CCOC(=O)c1c(NC(=O)C2C3C=CC(C3)C2C(=O)O)sc2c1CCCC2 (stereo not given) 42%
Cc1ccc(-n2c(SCC(=O)Nc3cc(C)on3)nc3c([nH]c4ccccc43)c2=O)cc1 4.1%
Cc1cc(C)n(CC(=O)c2cccc([N+](=O)[O-])c2)n1 7.13%
CNC(=O)c1nc(C)c(C2(C)CC(c3cccc([N+](=O)[O-])c3)=NO2)s1 (stereo not given) 11.9%
Cn1c(=O)n(C/C=C/c2ccccc2)c(=O)c2c1nc1n2CCCN1c1ccc(F)cc1 -5.1%
O=C(C1=C[C@@H](c2ccc(Br)cc2)C[C@@H](OCCCCO)O1)N1CCN(Cc2ccccc2)CC1 -0.63%
Cc1nn(C)cc1S(=O)(=O)N1CCN(Cc2ccc(F)cc2Cl)CC1 3.03%
CN1CCC(=NNC(=O)CN(c2cccc(Br)c2)S(C)(=O)=O)CC1 12.4%
CCOc1ccc(C(=O)NCc2ccccc2)cc1Br 5.79%
CCOCCOC(=O)C1=C(C)N(C)C(=O)NC1c1cc(Cl)c(O)c(OC)c1 (stereo not given) 2.91%
NS(=O)(=O)c1ccc(NCC2COc3ccccc3O2)c([N+](=O)[O-])c1 (stereo not given) 0.14%
CCn1c(SCC(=O)c2ccc(NS(=O)(=O)c3ccccc3)cc2)nnc1-c1cccs1 37%
C=CCn1c(SCC(=O)O)nnc1-c1cccs1 0.97%
CCC(=O)Nc1ccc(C(=O)CSc2nnc(-c3ccccc3F)n2C2CC2)cc1 4.72%
Cc1ccccc1OCc1nc2ccccc2c(=O)n1N -9.96%
CCOc1ccc(S(=O)(=O)Nc2ccc(O)c(Sc3ncn[nH]3)c2)cc1 71.4%
COc1ccc(OC)c(S(=O)(=O)Nc2ccc(O)c(Sc3ncn[nH]3)c2)c1 38.9%
Nc1c([N+](=O)[O-])cnnc1-c1ccccc1 -9.73%
Cc1n[nH]c(C)c1CNCc1c(C(=O)N2CCCCCCC2)nc2ccc(Cl)cn12 -4.57%
COc1ccc(NC(=O)CSc2nnc(NC(C)=O)s2)c([N+](=O)[O-])c1 11.8%
COc1cc(/C=C2\SC(=S)N(NS(=O)(=O)c3ccccc3)C2=O)cc(OC)c1OC 27.3%
COc1cc(/C=C2\SC(=S)N(NS(=O)(=O)c3ccc(C)cc3)C2=O)cc(OC)c1OC 19.5%
CCOc1ccc(/C=C2\SC(=S)N(C(C(=O)O)c3ccccc3)C2=O)cc1OC (stereo not given) 30.6%
CCOc1ccc(/C=C2\SC(=S)N(NS(=O)(=O)c3ccc(C)cc3)C2=O)cc1OC 21.5%
CCOc1ccc(/C=C2\SC(=S)N(NS(=O)(=O)c3ccccc3)C2=O)cc1OC 43.7%
CCOc1ccc(/C=C2/SC(=S)N(C(C(=O)O)c3ccccc3)C2=O)cc1OCC (stereo not given) 21.4%
COc1cc(=O)n(C)c2c(O)cccc12 4.51%
Cc1nnc(NC(=O)CSc2nnc(Cc3ccccc3)n2Cc2ccccc2)s1 14.2%
CCN(Cc1ccccc1)S(=O)(=O)c1ccc2c(c1)NC(=O)CC(=O)N2 0.95%
CCCCC1=CC2=CC(=O)C(C)(OC(=O)CC)C(=O)C2=CN1CCc1c[nH]c2ccccc12 (stereo not given) -3.57%
CCCn1c(=O)c(C(=O)N/N=C/c2ccc(F)cc2)c(O)c2ccccc21 -4.04%
O=C(Cn1nc(-c2ccccc2)c2ccccc2c1=O)Nc1ccc2c(c1)nc1n2CCOC1 -12.9%
Cn1ccnc1SCC(=O)Nc1cccc2ccccc12 16.9%
C=CCn1c(SCC(=O)Nc2ccccc2OC)nc(O)c(CC)c1=O 35.8%
C=CCn1c(SCC(=O)Nc2cccc3ccccc23)nnc1-c1cnccn1 1.49%
C=CCn1c(N)cc(=O)nc1SCC(=O)Nc1ccccc1 20%
Nc1cc(=O)nc(SCC(=O)Nc2cccc3ccccc23)n1CCc1ccccc1 43.5%
C=CCn1c(N)cc(=O)nc1SCC(=O)Nc1ccc(C)cc1 23.5%
Nc1cc(=O)nc(SCC(=O)Nc2ccccc2)n1-c1ccccc1 22.1%
Cn1c(=O)c2c(nc(SCC(=O)Nc3ccccc3)n2C)n(C)c1=O 0.43%
COc1cc2c(cc1NC(=O)/C=C/c1ccc([N+](=O)[O-])cc1)oc1ccccc12 -1.67%
CC1=C/C(=N\NC(=O)c2ccc(O)cc2)CC1 12.2%
COc1ccccc1-c1nnc(SC(C(=O)c2c[nH]c3ccccc23)c2ccccc2)n1C (stereo not given) 6.65%
CCCC(=O)NNC(=O)CCC(=O)Nc1ccccc1Cl 6.3%
Cc1cc(-c2onc(C)c2C(=O)O)no1 -2.33%
CC(C)C1CC(CCN2CCCCC2)(c2ccccc2)CCO1 (stereo not given) -6.12%
CC(=O)N1CCc2cc(C(=O)CN3CCN(c4ccccn4)CC3)ccc21 8.66%
COc1ccc(Cl)cc1-c1nc(SCC(=O)NC(C)C(C)C)n[nH]1 (stereo not given) -5.32%
CCc1c(O)nc(SCC(=O)Nc2ccccc2)n(-c2ccccc2)c1=O -0.62%
CCc1c(O)nc(SCc2ccccc2)n(C(C)CC)c1=O (stereo not given) 36.5%
